This is an account of results in PubChem BioAssay (NCATS).

One assay has as its system C33A. Put plainly: Primary qHTS to identify gynecologic anti-cancer compounds using libraries of approved drugs and bioactive compounds (AID 1345084). Also: nearly all actives have a fitted effect of over 55% in size. As to activity change, negative = cytotoxicity: % is scaled to controls: 0 for no effect and ±100 for the full control effect. Particulars: Gynecologic cancer cell panel viability, ATPlite luminescence, 48 h; series mostly up to 57.5 µM. The essentials: (§1)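 Measured: luminescence after ATPlite addition (15 min, RT). Exposure: 48 h, 37 C, 5% CO2.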
In general terms: Quantitative high-throughput screening tests each substance at several concentrations.

The test system of the next assay is CASKI. The assay is described as above. Particulars: Gynecologic cancer cell panel viability, ATPlite luminescence, 48 h; series mostly up to 57.5 µM. In a few lines:
as §1
In general terms: ATP-based viability assays read luminescence as a measure of living cells.

For another assay, the system named is Es-2. The description is as above. Conditions: Gynecologic cancer cell panel viability, ATPlite luminescence, 48 h; series mostly up to 57.5 µM. In a few lines: as §1
A further assay relates to HeLa. Described as above. Conditions: Gynecologic cancer cell panel viability, ATPlite luminescence, 48 h; series mostly up to 57.5 µM. The essentials: as §1
In the next assay the test system is Hek293T. Described as above. Particulars: Gynecologic cancer cell panel viability, ATPlite luminescence, 48 h, control line for the selectivity index; series mostly up to 57.5 µM. In a few lines: as §1
The next assay has as its system JEG-3. The description is as above. Particulars: Gynecologic cancer cell panel viability, ATPlite luminescence, 48 h; series mostly up to 57.5 µM. The essentials:
as §1

Another assay relates to OV90. Described as above. Conditions: Gynecologic cancer cell panel viability, ATPlite luminescence, 48 h; series mostly up to 57.5 µM. In a few lines: as §1
The subject of the next assay is PA-1. The description is as above. Conditions: Gynecologic cancer cell panel viability, ATPlite luminescence, 48 h; series mostly up to 57.5 µM. The essentials:
as §1

The next assay relates to SKOV3. The description is as above. Particulars: Gynecologic cancer cell panel viability, ATPlite luminescence, 48 h; series mostly up to 57.5 µM. The essentials: as §1
The subject of another assay is Tov-21-G. The assay is described as above. Conditions: Gynecologic cancer cell panel viability, ATPlite luminescence, 48 h; series mostly up to 57.5 µM. In a few lines:
as §1

The next assay relates to Tov112D. Described as above. Particulars: Gynecologic cancer cell panel viability, ATPlite luminescence, 48 h; series mostly up to 57.5 µM. In a few lines:
as §1

Another assay concerns CAOV3. Described as above. Conditions: Gynecologic cancer cell panel viability, ATPlite luminescence, 48 h; series mostly up to 57.5 µM. In a few lines: as §1
A short description of assay [1]: qHTS assay to identify inhibitors of the type 1 interferon - major histocompatibility complex class I in skeletal muscle: Counter screen cell viability and HiBit confirmation (AID 1347412). Also: nearly all actives have a fitted effect of over 60% in size. Particulars: iHSKM muscle cells + IFN-b, HiBiT or CellTiter-Glo, 24 h; Viability. The essentials: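 After 24 h with human IFN-beta (4 ng/ml) and compound titrations (top 46 uM final, 1:3, 12 points), HLA-B HiBit myoblasts were lysed for either Nano-Glo HiBiT luminescence or CellTiter Glo viability on paired plates.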

A short description of assay [2]: Drug repurposing screens with cells derived from glioblastoma tumor samples (AID 1345199). Also: nearly all actives have a fitted effect of over 40% in size. As to activity, negative = cell killing: % is scaled to controls: 0 for no effect and ±100 for the full control effect. Conditions: GBM patient neurospheres viability, ATP luminescence, 48 h. The essentials: (§2)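 Primary testing used CD133+ neurospheres from four GBM patients, seven concentrations, 48 h exposure and ATP-based viability; confirmation added three slower-growing patient lines.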
For the next assay, the system named is astro. The assay is described as above. Particulars: viability, ATP luminescence, 48 h; series mostly up to 91.6 µM. In a few lines:
as §2

Each structure is given as a SMILES string. Inconclusive results are not listed. Values without a mark were called inactive. Activity calls are given as the source filed them. Calls follow the shape of the dose curve; as a rule, active = well fitted curve in the direction sought with a large enough effect; inconclusive = small, poorly fitted or top-dose-only effect, or another doubt; inactive = no such curve, though single readings can be large; an effect the other way counts as inactive or inconclusive.
Potency is read from the fitted curve at half-maximal effect.

As to `C=C1CCC[C@]2(C)CC[C@@H](C(=C)C(=O)O)[C@H](O)[C@@H]12`, the Potency entry in the assay with C33A, in the assay on CASKI, with Es-2, with HeLa, in the assay with Hek293T and in the assay on JEG-3 was “inactive” throughout. For the same molecule, the Potency result with OV90, in the assay on PA-1, in the assay on SKOV3, with Tov-21-G and with Tov112D was “inactive” each time.
For `O=C(O[C@H]1[C@@H]2C=CO[C@@H](O[C@@H]3O[C@H](CO)[C@@H](O)[C@H](O)[C@H]3O)[C@@H]2[C@@]2(CO)O[C@@H]12)c1ccccc1`, the Potency result in the assay with C33A, with CASKI, with Es-2, in the assay on HeLa, with Hek293T and in the assay with JEG-3 was “inactive” each time. Moreover, the Potency result in the assay with OV90, in the assay on PA-1, in the assay with SKOV3, in the assay with Tov-21-G and in the assay on Tov112D was “inactive” in each case.
On to `COc1c2c(c(C)c3c1C(=O)OC3)OC1(C)CC(O)C34OC(OC)(CC(OC(C)=O)C3(C)C1C2)OC4(C)C` (stereo not given), for which the Potency result in the assay with C33A, in the assay with CASKI, with Es-2, in the assay on HeLa, in the assay on Hek293T and with JEG-3 was “inactive” each time. For the same molecule, the Potency entry in the assay with OV90, with PA-1, in the assay with SKOV3, in the assay on Tov-21-G and with Tov112D was “inactive” in each case.
Turning to `Cc1noc(=O)c2ccc(NC(=O)C(O)(CC(C)(C)c3cccc4c3OCC4)C(F)(F)F)cc12` (stereo not given), the Potency entry with C33A, in the assay with CASKI, in the assay on Es-2, with HeLa, with Hek293T and with JEG-3 was “inactive” in each case. Besides, the Potency result in the assay on OV90, with PA-1, with SKOV3, in the assay on Tov-21-G and with Tov112D was “inactive” throughout.
Consider `Cc1ccc(S(=O)(=O)c2ccc([N+](=O)[O-])o2)cc1`, for which the Potency is 11.2 µM (active) in the assay on C33A; 11.2 µM (active) in the assay on CAOV3; 8.91 µM (active) with Es-2; 8.91 µM (active) in the assay with Hek293T; 14.1 µM (active) in the assay on PA-1; 25.1 µM (active) in the assay with SKOV3. For the same molecule, the Potency in the assay on Tov-21-G was 7.94 µM (active).
With `CO[C@H]1C[C@@H]2CC[C@@H](C)[C@@](O)(O2)C(=O)C(=O)N2CCCC[C@H]2C(=O)O[C@H]([C@H](C)C[C@@H]2CC[C@@H](OP(C)(C)=O)[C@H](OC)C2)CC(=O)[C@H](C)/C=C(\C)[C@@H](O)[C@@H](OC)C(=O)[C@H](C)C[C@H](C)/C=C/C=C/C=C/1C`, the Potency result in the assay with C33A, in the assay with CAOV3, with Es-2, with HeLa, in the assay with JEG-3 and in the assay on PA-1 was “inactive” in each case. Besides, the Potency entry with SKOV3, in the assay with Tov-21-G and in the assay with Tov112D was “inactive” in each case.
Regarding `COc1cc2c(NC3CCN(CC4CCCCC4)CC3)nc(N3CCCN(C(C)C)CC3)nc2cc1OCCCN1CCCCC1`, the Potency with C33A was 14.1 µM (active); with CAOV3, 3.98 µM (active); with Es-2, 3.98 µM (active); with Hek293T, 20 µM (active); in the assay on JEG-3 it was 5.62 µM (active); in the assay with OV90 it was 3.16 µM (active). Moreover, the Potency is 5.62 µM (active) with PA-1; 3.98 µM (active) in the assay on SKOV3; 20 µM (active) in the assay on Tov-21-G; 7.94 µM (active) in the assay on Tov112D; 24.9 µM (active) in [1].
As to `CC1(C)CCC2(C(=O)OC3OCC(O)C(O)C3O)CCC3(C)C(=CCC4C5(C)CC(O)C(OC6OC(COC7OCC(O)C(O)C7O)C(O)C(O)C6O)C(C)(C)C5CCC43C)C2C1` (stereo not given), the activity change, negative = cytotoxicity in the assay on C33A is 7.41% [at 11.6 µM]; in the assay with CASKI, 17.9% [at 11.6 µM]; in the assay with Es-2, 5.97% [at 11.6 µM]; in the assay on HeLa it was 7.08% [at 11.6 µM]; in the assay on Hek293T, -8.87% [at 11.6 µM]; with JEG-3, 11.8% [at 11.6 µM]. Further, the activity change, negative = cytotoxicity is 4.98% [at 11.6 µM] with OV90; 14.1% [at 11.6 µM] in the assay with PA-1; 12.7% [at 11.6 µM] in the assay on SKOV3; 8.15% [at 11.6 µM] with Tov-21-G; 7.12% [at 11.6 µM] in the assay with Tov112D.
In the case of `CC(C)(C)Nc1nc(Nc2ccc(C(N)=O)cc2)cc(N)c1C#N`, the Potency in the assay on C33A was 25.1 µM (active). Besides, the Potency entry with CAOV3, with Es-2, with JEG-3, in the assay on OV90 and with Tov112D was “inactive” in each case.
For the molecule `CC(=O)O[C@H]1C(=O)[C@@]2(C)[C@H]([C@H](OC(=O)c3ccccc3)[C@]3(O)C[C@H](OC(=O)[C@H](O)[C@@H](NC(=O)c4ccccc4)c4ccccc4)C(C)=C1C3(C)C)[C@]1(OC(C)=O)CO[C@@H]1C[C@@H]2O`, the activity change, negative = cytotoxicity is -4.13% [at 11.6 µM] with C33A, -17.1% [at 11.6 µM] with CAOV3, -15.2% [at 11.6 µM] in the assay with OV90 and 0% [at 11.6 µM] in the assay on SKOV3. Moreover, the Potency with Es-2 is 0.126 µM (active); in the assay on HeLa, 0.0316 µM (active); in [2] (tumour line A), 31.6 µM (active); in [2] (tumour line D), 0.1 µM (active); with astro it was 39.8 µM (active). Moreover, the activity, negative = cell killing in [2] (at 45.9 µM (top of the series), tumour line B) is -12.5%.
For `CNCc1ccc(-c2cc(-c3nc(-c4ccc(S(=O)(=O)C(C)C)cc4)cnc3N)on2)cc1`, the Potency result with C33A and in the assay with JEG-3 was “inactive” throughout. Also, the Potency is 14.1 µM (active) in the assay with CAOV3; 8.91 µM (active) in the assay with Es-2; 11.2 µM (active) with PA-1; 3.16 µM (active) in the assay on SKOV3; 1.58 µM (active) with Tov-21-G.
